# This is a sample that favours compounds with a hit; in the whole collection about 7.5% have one here.
# ELG1 genotox: inducers of genotoxicity in HEK293T ELG1-luciferase cells; HEK293T ELG1-luciferase reporter, luminescence, 16 h; Potency, µM (doses to about 46 µM), for the others: top-dose activity change, positive = activation, actives largely listed as activators; 1.3% of 330,000 active; AID 504466; also: % of control where 0% means no effect; nearly all actives have a fitted effect of over 60% in size
#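 Genotoxicity was scored as increased ELG1-luciferase reporter signal, measured by ONE-Glo luminescence (30 min, room temperature). Compound or vehicle exposure of the HEK293T reporter cells lasted 16 hr at 37°C.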
# Rab9 prom act: activators of Rab9 promoter | Huh7 Rab9 promoter-luciferase reporter, luminescence, 24 h | Potency, µM (highest dose often 9.22 µM), inactives show at the highest dose activation, negative = inhibition, actives largely listed as activators | 2.8% of 320,000 active; also: % of control where 0% means no effect; nearly all actives have a fitted effect of over 60% in size
#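 Rab9 promoter-driven luciferase in stably transfected Huh7 cells; 1500 cells/well rested 2 h, exposed to compound in DMSO for 24 h at 37 °C, 5% CO2. Luminescence read 10 min after adding luciferase reagent at ambient temperature.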
# FLuc modulator: firefly luciferase modulation, counter-screen for miR-21 project. P08659. Potency, µM (highest dose often 57.5 µM), inactives show top-dose activity change, negative = inhibition, actives largely listed as inhibitors. AID 588342. purified FLuc, Km substrates, luminescence inhibition. 6.9% of 360,000 active;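 also: plate controls were vehicle for no effect and reference inhibitor for full effect; nearly all actives have a fitted effect of over 55% in size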
# Target sequence (P08659 whole entry, looked up): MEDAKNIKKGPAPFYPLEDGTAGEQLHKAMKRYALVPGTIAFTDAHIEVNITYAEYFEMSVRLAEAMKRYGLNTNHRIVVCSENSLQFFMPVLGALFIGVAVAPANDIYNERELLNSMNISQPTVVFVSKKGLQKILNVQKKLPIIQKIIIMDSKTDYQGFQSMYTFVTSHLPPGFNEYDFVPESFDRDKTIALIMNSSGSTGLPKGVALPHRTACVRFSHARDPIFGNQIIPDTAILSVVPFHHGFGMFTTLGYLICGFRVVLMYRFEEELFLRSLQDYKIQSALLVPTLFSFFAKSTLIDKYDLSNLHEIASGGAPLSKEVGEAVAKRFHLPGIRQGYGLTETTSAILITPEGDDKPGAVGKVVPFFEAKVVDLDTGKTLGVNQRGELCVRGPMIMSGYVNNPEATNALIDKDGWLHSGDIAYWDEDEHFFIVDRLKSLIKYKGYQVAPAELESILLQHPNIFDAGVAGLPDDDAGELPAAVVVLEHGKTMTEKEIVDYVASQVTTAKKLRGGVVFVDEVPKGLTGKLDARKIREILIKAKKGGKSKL
#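 Biochemical qHTS of compounds, final roughly 60 µM downward over six points, against 10 nM purified firefly luciferase using Km concentrations of substrates (10 uM D-luciferin, 10 uM ATP) in Tris acetate pH 7.5 buffer; luminescence output.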
# SMN2 splice enh: SMN2 splice variant enhancement | Potency, µM (titrated, usually from 46.1 µM), for inactives: top-dose activity change, positive = activation, usual class: activators | 2.8% of 210,000 active | HEK293 SMN2-luciferase splicing reporter, luminescence, 30-36 h; also: % of control where 0% means no effect; nearly all actives have a fitted effect of over 55% in size
#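 HEK293 cells carry an SMN2 minigene-luciferase reporter in which exon 7 inclusion puts luciferase in frame. Cells were seeded at 2000 cells/well, attached for 10-12 hours, then exposed to compounds for 30-36 hours at 37C before ONE-Glo luminescence.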
# NPC1 prom act: activates the NPC1 promoter; Huh7 NPC1 promoter luciferase reporter, 24 h; Potency, µM (top dose mostly 9.22 µM), for inactives: at the highest dose activation, actives largely listed as activators; 2.4% of 320,000 active; AID 485313; also: % of control where 0% means no effect; nearly all actives have a fitted effect of over 60% in size
#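 Stable NPC1-promoter luciferase Huh7 line; cpd (DMSO) 24 h, 37 °C, 5% CO2; Amplite luciferase reagent 10 min RT; luminescence readout. qHTS format.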
# * = called active by the depositor; ? = inconclusive; / = not tested or not shown; [ ] = dose if it differs, or a comment. Calls follow the shape of the dose curve; as a rule, active = well fitted curve in the direction sought with a large enough effect; inconclusive = small, poorly fitted or top-dose-only effect, or another doubt; inactive = no such curve, though single readings can be large; an effect the other way counts as inactive or inconclusive. Potency is read from the fitted curve at half-maximal effect.
SMILES,ELG1 genotox,Rab9 prom act,FLuc modulator,SMN2 splice enh,NPC1 prom act
COc1ccc(N=Cc2nc(-c3ccco3)oc2O)cc1,11%,0%,8.5µM*,22%,2%
COc1ccc(CC(=O)O/N=C(\N)c2ccc(OC)cc2)cc1,7%,24%,?,/,10%
Cc1ccc(C)c(N2CCN(CCCNC(=O)c3cnn(-c4ccccc4Cl)c3C3CCN(C(=O)OC(C)(C)C)CC3)CC2)c1,/,/,4%,/,/
COc1cccc(/C=C2\SC(=S)N(NC(=O)c3ccncc3)C2=O)c1,1%,-3%,2%,/,0%
Cc1cccc(C(=O)Nc2cccc(OC(=O)c3cccc(C)c3)c2)c1,?,3%,-26%,-4%,10%
CC(C)NC(=O)NC(=O)CN1c2cccc3cccc(c23)S1(=O)=O,0%,0%,-2%,/,-3%
CC(C)(C)OC(=O)N1CCC(c2c(C(=O)NCc3ccco3)cnn2-c2ccc(F)cc2)CC1,/,/,-5%,/,/
COc1ccccc1N(CC(O)CN1CCC(C)CC1)S(=O)(=O)c1ccccc1 (stereo unspecified),2%,5%,-1%,/,-4%
O=C(Nc1ccc(-c2n[nH]c(=S)o2)cc1)c1ccccc1Cl,11%,22%,11µM*,/,19%
Oc1ccc2ccccc2c1/C=N/Nc1ccccc1,?,0%,6µM*,?,0%
Cc1ccc(-c2cc(C(=O)OCC(=O)N(C)c3c(N)n(Cc4ccccc4)c(=O)[nH]c3=O)c3ccccc3n2)o1,?,19%,2.4µM*,/,8%
N#Cc1cc2cc3c(cc2nc1SCC(=O)N1CCOCC1)OCO3,3.7µM*,1.6µM*,/,/,1.3µM*
O=C(NCCc1nc2ccccc2[nH]1)c1ccc(F)cc1,-2%,-1%,11%,/,-4%
O=S(=O)(c1ccc2c(c1)OCCO2)N1CCN(S(=O)(=O)c2ccc3c(c2)OCCO3)CC1,/,0.4µM*,0.6µM*,/,0.35µM*
Cn1c2cc([N+](=O)[O-])sc2c2cnn(Cc3ccccc3F)c(=O)c21,/,-11%,?,/,-16%
COC(=O)c1ccc(N2CCC(C)CC2)c(N)c1,18µM*,?,12µM*,7%,?
COc1ccc(OC)c(CCNC(=O)CCCn2c(=O)c3cccn3c3ccccc32)c1,/,/,5%,/,/
COc1ccc(S(=O)(=O)N2CCCOC2CNC(=O)C(=O)NCCc2ccco2)cc1 (stereo unspecified),-4%,7%,2%,/,-4%
CCOc1ccc(NC(=O)CSc2ccc(-c3sc(-c4ccccc4)nc3C)nn2)cc1,/,/,-17%,/,/
COC(=O)c1c(C)[nH]c(C(=O)OCc2ccc(F)cc2)c1C,?,4µM*,9.5µM*,/,3.5µM*
COc1ccc(-c2cc3cc4c(cc3cn2)OCO4)cc1,0.73µM*,/,/,/,/
O=C(Nc1ccnn1C1CCN(C2CCCC2)CC1)c1ccccc1,0%,-1%,-2%,/,-5%
CC1=C[N+](=O)c2ccccc2[N+]1=O,/,/,/,-7%[9.22 µM],/
CCCCC[C@H](O)/C=C/C=C/C/C=C\CCCC(=O)O,/,/,/,0%,/
Cc1sc2ncnc(N3CCC(C(=O)Nc4nc(-c5cccs5)cs4)CC3)c2c1C,1%,-20%,11µM*,/,-21%
SMILES,ELG1 genotox,Rab9 prom act,FLuc modulator,SMN2 splice enh,NPC1 prom act
CCC/C=N/Nc1nc2ccccc2s1,?,2.8µM*,3.4µM*,?,3.5µM*
N#C/C(=C/c1ccc(N2CCCCC2)cc1)c1cccc(F)c1,18µM*,3.2µM*,5.4µM*,?,4µM*
O=C(NCCc1ccc(Cl)cc1)c1ccc2c(c1)OCCO2,2.3µM*,0.32µM*,1.2µM*,/,0.4µM*
Cc1cc(Cl)cc2sc(NC(=O)c3ccco3)nc12,2.9µM*,2.2µM*,9.5µM*,/,?
Cc1ccc(-c2cc(C(=O)N3CCOCC3)no2)cc1,?,0.32µM*,0.54µM*,/,0.32µM*
O=S(=O)(c1ccccc1Br)N1CCC(O)(c2cccnc2)CC1,-5%,-6%,-1%,/,-2%
Nc1cccc2c1C(=O)N(C(=O)/C=C/c1ccc(F)cc1)C2=O,12%,-11%,11µM*,-3%,-5%
N#Cc1cc2c(nc1SC1CC(=O)N(c3ccccc3)C1=O)CCC2 (stereo unspecified),3%,-13%,11µM*,-78%,-11%
CCOC(=O)c1cccc(NC(=O)Cn2ncc3c4ccccc4n(Cc4ccccc4)c3c2=O)c1,/,/,-2%,12%,/

# Bioassay records deposited in PubChem by National Center for Advancing Translational Sciences (NCATS).
